Screening data: PubChem, National Center for Advancing Translational Sciences (NCATS)
Sfp PPTase inh = blocks B. subtilis Sfp PPTase activity; Q9F4F7; Biochemical Sfp PPTase activity, qHTS; Potency, µM, for inactives: largest response in the series, negative = inhibition, most hits filed as inhibitors; 310,000 compounds, 3.5% hits;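 further: the enzyme is Sfp with the accession as filed and its product quenches rhodamine fluorescence; 0% = enzyme reaction without inhibitor and -100% = no enzyme wells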
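Compounds were incubated with enzyme (final 15 nM) for 15 min at room temperature before substrate addition started the reaction. Fluorescence at 525 nm excitation, 598 nm emission was recorded immediately and after 30 minutes.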
NPSR antagonist = antagonists of human neuropeptide S receptor cAMP signaling | Q6W5P4 | CHO-NPSR cells, cAMP TR-FRET, antagonist mode | Potency, µM (top dose mostly 38.3 µM), for the others: at the highest dose activity change, negative = inhibition, usual class: inhibitors | 220,000 compounds, 1% hits | AID 1461; further: on the % scale 0 is the no-effect control and ±100 the full control effect; nearly all actives have a fitted effect of over 50% in size
IMPase Li cell = membrane-permeable IMPase blocker, potentiated with lithium; Potency, µM (titrated, usually from 59.4 µM), for the others: top-dose activity, negative = IMPase inhibition, hits mostly inhibitors; CHO-M1 cells, IP1 TR-FRET (IP-One), carbachol + lithium; 210,000 compounds, 0.35% hits;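 further: IP1 builds up when IMPase is blocked and the TR-FRET signal falls; plate controls were basal vehicle for no effect and high inhibitor control for full effect; nearly all actives have a fitted effect of over 50% in size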
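IP1 accumulation measured by competitive TR-FRET in lysed CHO-M1 cells after 30 min compound exposure at 37C, with a small lithium addition to potentiate weak responses. Hill-equation AC50 from ratio and donor-channel data.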
JMJD2E inh = inhibitors of human JMJD2E histone demethylase; AID 2147; B2RXH2; Potency, µM (doses to about 57.1 µM), for the others: top-dose activity change, negative = inhibition, most hits filed as inhibitors; JMJD2E catalytic domain, FDH-coupled NADH fluorescence (FDH is formaldehyde dehydrogenase); 230,000 compounds, 1.6% hits; active means well fitted inhibition curve with a large enough effect, not every such curve was filed as active; inconclusive means small, poorly fitted or top-dose-only effect, or another doubt; inactive means no such curve, though single readings can be large or run the other way;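 further: 0% = wells with enzyme and -100% = buffer wells without enzyme; nearly all actives have a fitted effect of over 50% in size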
GCN5L2 inh = blocks human GCN5L2 histone acetyltransferase | Q92830 | GCN5L2 HAT assay, ThioGlo1 CoA-SH fluorescence | Potency, µM (doses to about 58.9 µM), for inactives: at the top dose activity change, negative = inhibition, usual class: inhibitors | 390,000 compounds, 0.21% hits | AID 504327; further: on the % scale 0 is the no-effect control and ±100 the full control effect
Target sequence (Q92830 whole entry, looked up): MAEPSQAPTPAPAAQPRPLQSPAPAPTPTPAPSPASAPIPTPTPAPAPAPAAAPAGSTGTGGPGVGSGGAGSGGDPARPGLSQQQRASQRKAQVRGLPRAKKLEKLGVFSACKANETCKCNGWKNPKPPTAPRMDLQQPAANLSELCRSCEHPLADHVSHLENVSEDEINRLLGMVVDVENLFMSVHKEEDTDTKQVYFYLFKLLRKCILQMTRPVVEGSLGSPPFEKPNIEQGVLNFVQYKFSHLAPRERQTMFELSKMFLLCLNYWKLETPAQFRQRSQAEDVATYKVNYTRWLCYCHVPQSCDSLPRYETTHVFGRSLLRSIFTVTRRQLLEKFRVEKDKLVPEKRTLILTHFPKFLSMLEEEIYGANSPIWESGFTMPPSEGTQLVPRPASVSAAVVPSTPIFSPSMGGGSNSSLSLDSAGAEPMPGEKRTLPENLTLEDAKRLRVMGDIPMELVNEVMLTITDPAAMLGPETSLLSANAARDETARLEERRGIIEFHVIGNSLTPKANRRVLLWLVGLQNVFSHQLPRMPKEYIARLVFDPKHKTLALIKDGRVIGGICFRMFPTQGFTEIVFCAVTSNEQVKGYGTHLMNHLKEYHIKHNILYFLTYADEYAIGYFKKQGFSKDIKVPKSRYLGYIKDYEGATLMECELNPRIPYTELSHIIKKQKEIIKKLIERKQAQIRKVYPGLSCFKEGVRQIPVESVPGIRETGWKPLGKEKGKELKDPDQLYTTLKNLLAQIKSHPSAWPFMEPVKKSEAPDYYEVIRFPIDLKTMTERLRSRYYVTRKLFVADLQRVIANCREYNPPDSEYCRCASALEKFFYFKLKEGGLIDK
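GCN5L2 (20nM final) in 50mM HEPES, 0.1mM EDTA pH 7.5, 0.01% Tween-20 was preincubated 15 min at room temperature with compound, then given ThioGlo1 (50uM), H3(1-25) peptide (75uM) and acetyl-CoA (70uM); CoA-thiol fluorescence (Ex340/Em540) was read at 0 and 20 min.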
Epigenetic reg = epigenetic control regulation, reporter derepression; 280,000 compounds, 0.2% hits; Potency, µM (highest dose often 53.9 µM), for inactives: at the top dose GFP activation, hits mostly activators; AID 1865; murine LDR cells, GFP reporter derepression, 30 h; further: % of control where 0% means no effect; nearly all actives have a fitted effect of over 60% in size
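Readout is the number of GFP-expressing murine LDR cells, counted by cytometry following washing. Cells were treated with compound for 30 h at 37 C; the stably integrated CMV-GFP locus is normally silent.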
An asterisk follows results filed as active; ? = inconclusive; . = not tested or not shown; ! = not active in a repeat; [ ] = remark or other dose. Compounds with a hit are over-represented: about 3.6% of the library has one in this group of screens. Unless noted, the call rests on the fitted dose curve; in most records, active means well fitted curve in the direction sought with a large enough effect; inconclusive means small, poorly fitted or top-dose-only effect, or another doubt; inactive means no such curve, though single readings can be large; an effect the other way counts as inactive or inconclusive. Potency means the concentration at half of the fitted maximal effect.

SMILES	Sfp PPTase inh	NPSR antagonist	IMPase Li cell	JMJD2E inh	GCN5L2 inh	Epigenetic reg
CC(C)[C@@H](OCc1ccccc1)[C@H](C)/C=N\OC[C@@H](O)[C@@H]1O[C@@H]2OC(C)(C)O[C@@H]2[C@H]1O	-2.2%	.	.	.	.	3.3%[10.1 µM]
Oc1cc(O)c2c(c1)O[C@H](c1ccc(O)c(O)c1)[C@H](O)C2	-1.7%	.	2.1%	11.2µM*!	-0.7%	0.0%[16.9 µM]
C#CCCCCCCC#CCN(C)C	-6.1%	5.7%	0.9%	15.8µM*	-1.4%	-1.0%
Cc1cc(C)n(-c2nnc(C)n2/N=C/c2ccccc2OCc2ccccc2Cl)n1	-11.5%	?	17.4%[38.3 µM]	-2.6%	-5.2%	-1.4%
CCC1CCCCN1CCCNC(=O)c1ccc2c(c1)N(Cc1ccc(Cl)cc1)C(=O)c1ccccc1S2(=O)=O (centres undefined)	.	.	.	.	-2.9%	18.6%
COc1ccc(Nc2nc3ccccc3nc2NS(=O)(=O)c2ccc(C)cc2)c(OC)c1	.	.	.	.	-3.8%	4.6%
Oc1ccc(O)c(Cc2nc3ccccc3[nH]2)c1	35.5µM*	4.6%	3.1%	-26.3%	-5.4%	1.1%
Cc1ccnc(SCC(=O)c2cccc([N+](=O)[O-])c2)n1	50.1µM*	-0.8%[46.1 µM]	1.2%	0.5%	26.9%	1.3%
O=C(NC(=S)Nc1ccc(CN2CCOCC2)cc1)c1ccc([N+](=O)[O-])cc1	50.1µM*	11.9%	2.8%	-2.4%	2.5%	0.0%
O=C(O)C(c1ccccc1)N1C(=O)/C(=C\c2ccc(-c3ccccc3Cl)o2)SC1=S (centres undefined)	50.1µM*	.	.	.	?	.
O=C(N/N=C1/C[C@@H](O)[C@@H](O)[C@@H]2[C@@H]3C(=O)N(Cc4ccccc4)C(=O)[C@H]3CC[C@H]12)OCc1ccccc1	13.4%	.	.	.	.	0.0%[10.1 µM]
COC(=O)c1c(NC(=O)Cc2ccccc2)sc2c1C(C(=O)OC)CC2 (centres undefined)	79.4µM*	-16.8%	18.8%	10.2%	-11.8%	0.0%
Cc1cc(C(=O)NNC(=O)c2cccc([N+](=O)[O-])c2)n[nH]1	.	.	.	.	-1.1%	.
CCN(CC)C(=O)C1CCCN(Cc2ccc(OC)c(C)c2C)C1 (centres undefined)	50.1µM*	-5.2%[46.1 µM]	23.3%[38.3 µM]	?	-3.8%	-0.8%
COC(=O)c1c(NC(=O)COc2ccc(Cl)cc2)sc2c1CC(C)(C)NC2(C)C	56.2µM*	.	.	.	0.9%	.
CCCCCCNC(=O)N[C@@H](C(=O)NCCC[C@H]1CN2C(=NC[C@@H]2Cc2ccccc2)N1CCc1cccc(OC)c1)C(C)C	3.55µM*	-11.1%	.	?	39.8µM*	?
Cc1ccc(C(=O)Nc2ccccc2N2CCCCC2)cc1[N+](=O)[O-]	-0.6%	-56.1%	19.4%	0.4%	19.2%	-0.6%
Cc1nnc(SCC2=C(C(=O)O)N3C(=O)C(NC(=O)COc4ccc(F)cc4)C3SC2)s1 (centres undefined)	.	.	.	.	-6.8%	.
CCn1nc(C)cc1-c1nnc(Sc2ncc([N+](=O)[O-])s2)n1C	44.7µM*	.	.	.	-10.7%	.
Cc1ccccc1C1CC(=O)Oc2cc(C)c(Cl)c(C)c21 (centres undefined)	-29.4%	.	21.4%	.	?	1.0%
COc1ccc(S(=O)(=O)c2c(N)n(Cc3ccco3)c3nc4ccccc4nc23)cc1	56.2µM*	-24.1%[46.1 µM]	8.6%[38.3 µM]	?	-15.5%	-0.7%
CN(/C=C/C(=C\C=[N+](C)c1ccccc1)OCCCS(=O)(=O)[O-])c1ccccc1	79.4µM*	15.7%	-2.7%	0.0%	-9.5%	13.7%
O=c1c(N2CCN(c3ccc(F)cc3)CC2)csc2ccc(F)cc12	.	.	.	.	-3.2%	1.7%
CSc1ncc(C(=O)O)n1-c1ccc(F)cc1	10.9%	-8.6%[46.1 µM]	-7.0%	4.9%	1.0%	0.0%
CCS(=O)(=O)Nc1cccc(C2=NN(S(C)(=O)=O)C(c3ccccc3)C2)c1 (centres undefined)	-5.0%	-25.3%	1.6%	-7.3%	-9.7%	?
SMILES	Sfp PPTase inh	NPSR antagonist	IMPase Li cell	JMJD2E inh	GCN5L2 inh	Epigenetic reg
CCc1ccc(NC(=S)N(Cc2ccc(Cl)cc2)Cc2ccc(C(=O)O)cc2)cc1	17.8µM*	-54.8%	10.8%	-5.6%	?	1.3%
CSc1ccc(/C=N/n2c(Cc3ccc(Br)cc3)n[nH]c2=S)cc1	17.8%	-37.0%	10.1%	-11.5%	-3.6%	0.1%
COc1ccccc1C(=O)NNC(=O)c1ccccc1	8.2%	.	.	.	-11.3%	.
CC1=C/C(=N\OS(=O)(=O)c2ccccc2)C(C)=CC1=O	-10.9%	2.51µM*	67.1%[38.3 µM]	13.0%	-14.3%	19.9%
Cc1oc(-c2ccc3c(c2)OCCO3)cc1C(=O)NC(CCC(=O)O)C(=O)O (centres undefined)	17.8µM*	-14.4%[46.1 µM]	-3.8%[38.3 µM]	?	-3.2%	-0.8%
O=c1ccsn1Cc1ccccc1	0.631µM*	-18.6%[46.1 µM]	25.9%[38.3 µM]	4.9%	?	0.0%
S=c1[nH]nc(COc2ccccc2)n1/N=C/C(Cl)=C/c1ccccc1	56.2µM*	-23.8%[46.1 µM]	8.7%[38.3 µM]	8.1%	-16.3%	?
O=C(N/N=C/c1cc(Br)c(Br)o1)c1ccc2c(c1)OCCO2	4.47µM*	54.0%	.	?	-13.9%	-1.6%
COc1cc(O)c(C(CCN2CCN(c3ccccc3)CC2)c2ccc3c(c2)OCO3)c(OC)c1 (centres undefined)	17.1%	-43.1%	.	?	-24.0%	0.0%
O=C1c2c(O)cc(O)cc2OC(c2ccc(O)c(O)c2)C1O (centres undefined)	-7.1%	-6.8%[46.1 µM]	22.3%	8.91µM*	-6.7%	0.0%
COc1ccc(/C=C2\SC(=S)N(CC3CCCO3)C2=O)cc1 (centres undefined)	-4.2%	-0.8%	.	-4.5%	0.7%	0.2%
O=C(Nc1scc(-c2ccc(F)cc2)c1C(=O)O)c1ccco1	-2.7%	-11.8%[46.1 µM]	47.3%[38.3 µM]	-26.6%	-26.5%	1.0%
COCOc1ccc(Br)cc1C(=O)[C@H]1O[C@H]1c1cccc(OC)c1	14.6%	.	.	.	.	1.1%[10.1 µM]
COC(=O)C1=C(C)N(Cc2ccccc2)C(=NCc2ccc(OC)cc2)N[C@H]1c1cccc(F)c1	-6.7%	.	.	.	-6.9%	.
O=C(CCS(=O)(=O)c1ccc(Br)cc1)Nc1ccc(Cl)c(C(F)(F)F)c1	.	.	.	.	14.3%	2.1%
CCC(=O)/C=C/C1C(C)=CCCC1(C)C (centres undefined)	.	.	-5.9%	.	.	.
CCC(CC)c1nnc(NC(=O)c2cc(C(=O)OC)cc([N+](=O)[O-])c2)s1	44.7µM*	-28.2%	-5.1%	1.1%	-4.7%	-3.2%
